Measurements taken from PubChem BioAssay.
Values joined by “and” are separate entries in the source; they are usually repeats but may differ in a detail not shown here. Equal values may be shown once. Unmarked numbers belong to inactive results. For some assays here: Results with a measured potency or affinity are listed apart. Active and inactive are the calls of the source. Unless noted, how the calls were made is not given here.

How the values were obtained:
[1] = antimalarial activity against Dd2 strain (AID 2302;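 active means growth inhibition above 50% at the single 2 µM test dose, taken to imply half-maximal potency below 2 µM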;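 further: 0% = DMSO untreated growth and 100% = chloroquine plus artemisinin killed control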); details: P. falciparum Dd2 in RBCs, LDH growth readout, 72 h; at 2 µM; hits give high values
[2] = human hepatoma cell viability loss – ATP luminescence, cytotoxicity control for P. falciparum antimalarial project, primary screen (AID 2303;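 active means inhibition above 50%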;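 further: 0% = DMSO wells and 100% = digitonin-killed cells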); details: HepG2 viability, 24-48 h, at 10 µM, hits give high values
[3] = target: L-lactate dehydrogenase (Plasmodium falciparum (isolate CDC / Honduras)) (UniProt Q27743); assay: PfLDH activity inhibition – cell lysate, 3D7 strain, counter-screen for P. falciparum growth inhibition project (AID 2304);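 further: 0% = vehicle and 100% = reference inhibitor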; details: P. falciparum 3D7 crude extract, LDH APAD/NBT absorbance; at 2 µM; hits give high values
L-lactate dehydrogenase (Plasmodium falciparum (isolate CDC / Honduras)), sequence (Q27743 whole entry, looked up): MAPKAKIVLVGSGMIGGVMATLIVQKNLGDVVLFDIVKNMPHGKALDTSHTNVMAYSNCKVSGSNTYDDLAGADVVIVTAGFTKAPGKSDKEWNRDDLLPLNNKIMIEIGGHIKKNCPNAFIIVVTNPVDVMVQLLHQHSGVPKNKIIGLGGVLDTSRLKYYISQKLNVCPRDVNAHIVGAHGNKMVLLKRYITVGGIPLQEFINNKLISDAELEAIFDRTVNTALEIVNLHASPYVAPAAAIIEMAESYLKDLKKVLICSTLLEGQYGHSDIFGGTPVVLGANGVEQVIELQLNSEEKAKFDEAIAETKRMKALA

[4] = inhibition of 3D7 malaria parasite growth – strain 3D7 (AID 2306);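 further: 0% = DMSO wells and 100% = chloroquine plus artemisinin control wells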; details: P. falciparum 3D7 erythrocytic growth, LDH absorbance, 72 h; at 2 µM; hits give high values
[5] = target: Calcium-dependent protein kinase 1 (Plasmodium falciparum (isolate 3D7)) (UniProt P62344); assay: PfCDPK1 kinase inhibitors, biochemical, TCAMS library (AID 1159585; cut-off not given, nearly all actives have IC50 up to about 0.98 µM;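 further: inhibitors leave more ATP so luminescence rises with inhibition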); details: recombinant PfCDPK1, Kinase-Glo ATP depletion luminescence
Calcium-dependent protein kinase 1 (Plasmodium falciparum (isolate 3D7)), sequence (P62344 whole entry, looked up): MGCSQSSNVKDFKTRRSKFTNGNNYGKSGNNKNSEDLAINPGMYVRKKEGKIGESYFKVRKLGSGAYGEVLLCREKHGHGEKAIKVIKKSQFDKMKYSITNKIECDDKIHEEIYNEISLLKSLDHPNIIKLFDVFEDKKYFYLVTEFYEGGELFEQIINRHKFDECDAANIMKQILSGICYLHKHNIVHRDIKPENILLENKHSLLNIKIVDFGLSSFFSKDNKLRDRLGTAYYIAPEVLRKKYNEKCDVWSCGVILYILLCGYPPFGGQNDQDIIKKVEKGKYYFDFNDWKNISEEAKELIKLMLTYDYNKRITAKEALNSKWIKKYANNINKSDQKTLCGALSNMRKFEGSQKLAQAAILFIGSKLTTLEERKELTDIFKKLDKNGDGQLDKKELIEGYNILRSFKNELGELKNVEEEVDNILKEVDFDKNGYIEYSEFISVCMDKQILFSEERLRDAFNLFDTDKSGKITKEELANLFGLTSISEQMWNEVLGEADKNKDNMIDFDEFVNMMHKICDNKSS

[6] = target: Plasmodium falciparum protein kinase 6 (PK6, PF3D7_1337100) (UniProt Q8IDW1); assay: PfPK6 kinase inhibitors, biochemical, TCAMS library (AID 1159586); details: recombinant PfPK6, Kinase-Glo ATP depletion luminescence
Plasmodium falciparum protein kinase 6 (PK6, PF3D7_1337100), sequence (Q8IDW1 1-305): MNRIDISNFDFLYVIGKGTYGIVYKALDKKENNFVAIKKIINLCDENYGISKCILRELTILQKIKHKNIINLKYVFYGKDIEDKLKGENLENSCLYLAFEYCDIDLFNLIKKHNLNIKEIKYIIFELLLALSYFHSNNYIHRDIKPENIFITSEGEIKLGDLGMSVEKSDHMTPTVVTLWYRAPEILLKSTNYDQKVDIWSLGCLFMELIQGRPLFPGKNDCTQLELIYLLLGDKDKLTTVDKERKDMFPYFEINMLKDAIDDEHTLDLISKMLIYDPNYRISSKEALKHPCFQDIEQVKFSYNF

[7] = target: Protein kinase 7 (PK7), Plasmodium falciparum 3D7 (PF3D7_0213400) (UniProt Q7YTF7); assay: inhibition of Plasmodium PK7 catalytic activity – biochemical, TCAMS antimalarial set, Kinase-Glo luminescence (AID 1159587); details: recombinant PfPK7, Kinase-Glo ATP depletion luminescence
Protein kinase 7 (PK7), Plasmodium falciparum 3D7 (PF3D7_0213400), sequence (Q7YTF7 1-343): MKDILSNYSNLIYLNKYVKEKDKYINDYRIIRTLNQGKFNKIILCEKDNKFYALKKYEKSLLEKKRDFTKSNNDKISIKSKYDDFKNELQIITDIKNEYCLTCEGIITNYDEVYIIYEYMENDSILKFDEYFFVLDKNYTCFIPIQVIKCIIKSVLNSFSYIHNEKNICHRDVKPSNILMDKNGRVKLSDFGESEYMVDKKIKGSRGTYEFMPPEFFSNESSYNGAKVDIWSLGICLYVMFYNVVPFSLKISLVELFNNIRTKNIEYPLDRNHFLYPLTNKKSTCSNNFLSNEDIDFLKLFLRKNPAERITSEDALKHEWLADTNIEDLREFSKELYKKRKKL

[8] = target: Calcium-dependent protein kinase 4 (Plasmodium falciparum (isolate 3D7)) (UniProt Q8IBS5); assay: PfCDPK4 kinase inhibitors, biochemical, TCAMS library (AID 1159588; cut-off not given, nearly all actives have IC50 up to about 0.91 µM); details: recombinant PfCDPK4, Kinase-Glo ATP depletion luminescence
Calcium-dependent protein kinase 4 (Plasmodium falciparum (isolate 3D7)), sequence (Q8IBS5 whole entry, looked up): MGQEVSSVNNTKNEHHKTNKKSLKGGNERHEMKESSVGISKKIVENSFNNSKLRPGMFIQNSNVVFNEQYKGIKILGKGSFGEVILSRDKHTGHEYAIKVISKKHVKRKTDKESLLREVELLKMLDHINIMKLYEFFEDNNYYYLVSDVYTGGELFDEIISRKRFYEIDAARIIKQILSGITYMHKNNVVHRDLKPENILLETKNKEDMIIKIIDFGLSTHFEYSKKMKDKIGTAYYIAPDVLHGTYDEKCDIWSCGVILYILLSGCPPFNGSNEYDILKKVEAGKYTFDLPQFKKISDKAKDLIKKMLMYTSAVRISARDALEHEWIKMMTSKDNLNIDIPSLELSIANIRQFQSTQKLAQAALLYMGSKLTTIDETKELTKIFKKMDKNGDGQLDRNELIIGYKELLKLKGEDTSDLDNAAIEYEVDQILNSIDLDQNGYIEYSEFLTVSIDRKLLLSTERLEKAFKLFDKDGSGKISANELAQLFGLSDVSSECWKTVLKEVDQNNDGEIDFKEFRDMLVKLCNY

SMILES	growth inhibition [1]	inhibition [2]	inhibition [3]	growth inhibition [4]	outcome [5]	outcome [6]	outcome [7]	outcome [8]
CC(Cc1ccc(OC2CCCCC2)cc1)NCC(O)c1cccc(Cl)c1 (stereo unspecified)	99% (active)	66% (active)	-4%	99% (active)	inactive	inactive	inactive	inactive
C[C@@H](CC1CCCCC1)NCc1ccccc1O	67% (active)	9%	3%	98% (active)	inactive	inactive	inactive	inactive
O=C(NC1CCC(N2CCC3(CC2)C(=O)NCN3c2ccccc2)CC1)c1cc2ccccc2[nH]1 (stereo unspecified)	40%	-2%	1%	98% (active)	inactive	inactive	inactive	inactive
O=C(CC1CCCC1)N(CC1CCN(Cc2ccc(C(F)(F)F)cc2)CC1)c1ccc(N2CCOCC2)c(F)c1	97% (active)	10%	-1%	92% (active)	inactive	inactive	inactive	inactive
C[C@@H](NC(C)(C)C)[C@H](O)c1ccc(Cl)c(C(F)(F)F)c1	97% (active)	-1%	-6%	97% (active)	inactive	inactive	inactive	inactive
NCc1ccc(-c2ccccc2CN(C(=O)Nc2ccccc2)C2CCN(Cc3ccccc3)CC2)cc1	35%	36%	3%	100% (active)	inactive	inactive	inactive	inactive
O=C(/C=C/c1ccc(Cl)cc1)NC1CCC(CN2CCC(c3c[nH]c4ccccc34)CC2)CC1 (stereo unspecified)	67% (active) and 90% (active)	39% and 40%	-6% and 4%	99% (active) and 100% (active)	inactive	inactive	inactive	inactive
CC[C@H]1CN2CC[C@H]1C[C@H]2[C@H](O)c1cc(-c2ccc(F)cc2)nc2ccc(OC)cc12	98% (active)	34%	5%	99% (active)	inactive	inactive	inactive	inactive
Cc1cc(NC(=O)[C@@H](Nc2ccc(C#N)c3ccccc23)C2CCCCC2)ccc1F	83% (active)	10%	0%	95% (active)	inactive	inactive	inactive	inactive
O=S(=O)(NC1CCC(CN2CCC(c3c[nH]c4ccccc34)CC2)CC1)c1ccc(Cl)c(Cl)c1 (stereo unspecified)	32%	36%	0%	97% (active)	inactive	inactive	inactive	inactive
CCN1CCC(N2CCC(n3c(C)nc4cc(C(F)(F)F)ccc43)CC2)CC1	16%	6%	1%	93% (active)	inactive	inactive	inactive	inactive
O=C(/C=C/c1ccc(Cl)c(Cl)c1)N1CCC(CN2CCC(c3c[nH]c4ccc(NS(=O)(=O)c5cccs5)cc34)CC2)CC1	100% (active)	17%	-7%	100% (active)	inactive	inactive	inactive	inactive
O=C(/C=C/c1ccc(Cl)c(Cl)c1)NCC1CCC(N2CCC(c3c[nH]c4ccccc34)CC2)CC1 (stereo unspecified)	95% (active)	48%	-1%	101% (active)	inactive	inactive	inactive	inactive
CC[C@H]1CN2CC[C@H]1C[C@H]2[C@@H](O)c1cc(OCCCN(C)C)nc2ccc(OC)cc12	8%	-7%	-2%	99% (active)	inactive	inactive	inactive	inactive
CC1(CCCCN2CC=C(c3c[nH]c4ccccc34)CC2)C(=O)Nc2ccccc21 (stereo unspecified)	90% (active)	3%	4%	94% (active)	inactive	inactive	inactive	inactive
COc1ccc2c(c1)[nH]c1c(C=Cc3ccccc3)nccc12	6%	19%	7%	91% (active)	inactive	inactive	inactive	inactive
CC[C@H]1CN2CC[C@H]1C[C@H]2[C@H](O)c1cc(-c2ccc(Cl)c(Cl)c2)nc2ccc(OC)cc12	99% (active)	17%	6%	98% (active)	inactive	inactive	inactive	inactive
COCC(=O)N(Cc1ccccc1-c1ccc(CNCCc2ccccc2)cc1)C1CCN(Cc2ccccc2)CC1	86% (active)	39%	1%	94% (active)	inactive	inactive	inactive	inactive
O=C(C=Cc1ccc([N+](=O)[O-])cc1)NC1CCC(CN2CCC(c3c[nH]c4ccccc34)CC2)CC1 (stereo unspecified)	61% (active) and 81% (active)	30% and 34%	-3%	102% (active) and 101% (active)	inactive	inactive	inactive	inactive

SMILES	growth inhibition [1]	inhibition [2]	inhibition [3]	growth inhibition [4]	outcome [5]	outcome [6]	outcome [7]	outcome [8]
Cc1[nH]c2ccccc2c1C1=CCN(CCCCCC23CCCc4cccc(c42)NC3=O)CC1 (stereo unspecified)	91% (active)	11%	5%	94% (active)	inactive	inactive	inactive	inactive
COc1ccc(C=CC(=O)NC2CCC(CN3CCC(c4c[nH]c5ccccc45)CC3)CC2)cc1 (stereo unspecified)	60% (active) and 61% (active)	13% and 30%	-6% and -7%	100% (active)	inactive	inactive	inactive	inactive
COc1ccc(CC(C)NCC(O)c2cccc(C(F)(F)F)c2)cc1F (stereo unspecified)	65% (active)	-4%	-8%	91% (active)	inactive	inactive	inactive	inactive
COc1c(F)cc(CC(C)NCC(O)c2cccc(Cl)c2)cc1F (stereo unspecified)	86% (active)	0%	0%	93% (active)	inactive	inactive	inactive	inactive
Cc1cccc(N2CCN(Cc3cc(Cl)ccc3O)CC2)c1C	96% (active)	-2%	2%	96% (active)	inactive	inactive	inactive	inactive
O=C(/C=C/c1ccc(Cl)c(Cl)c1)N1CCC(CN2CCC(c3c[nH]c4cc(C(F)(F)F)ccc34)CC2)CC1	38%	6%	-5%	99% (active)	inactive	inactive	inactive	inactive
CNCCc1c(O)ccc2ccccc12	-1%	6%	2%	94% (active)	inactive	inactive	inactive	inactive
CS(=O)(=O)Nc1ccc2[nH]cc(C3C[C@H]4CC[C@@H](C3)N4CC3CCC(NC(=O)/C=C/c4ccc(Cl)c(Cl)c4)CC3)c2c1 (stereo partly specified)	50% (active)	3%	7%	101% (active)	inactive	inactive	inactive	inactive
CO[C@@H]1C[C@@H](C(=O)Nc2ccccc2)N(c2ccc(C#N)c3ccccc23)C1	100% (active)	7%	6%	98% (active)	inactive	inactive	inactive	inactive
Clc1ccc2nccc(N3CCC(CN4CCC(c5c[nH]c6ccccc56)CC4)CC3)c2c1	81% (active)	46%	4%	101% (active)	inactive	inactive	inactive	inactive
Cn1c(C2C[C@H]3CC[C@H](C2)N3CC2CCC(NC(=O)/C=C/c3ccc(Cl)c(Cl)c3)CC2)nc2ccccc21 (stereo partly specified)	51% (active)	50% (active)	4%	100% (active)	inactive	inactive	inactive	inactive
O=C(Nc1ccccc1C(F)(F)F)NC1CCC(CN2CCC(c3c[nH]c4ccccc34)CC2)CC1 (stereo unspecified)	12% and 42%	34% and 46%	-3%	86% (active) and 96% (active)	inactive	inactive	inactive	inactive
CCC1CN2CCc3cc(OC)c(OC)cc3C2CC1CC1NCCc2c1[nH]c1ccc(O)cc21 (stereo unspecified)	100% (active)	45%	-7%	99% (active)	inactive	inactive	inactive	inactive
O=C(NC1CCN(CCc2c[nH]c3ccc(F)cc23)CC1)c1ncc(-c2ccccc2)[nH]1	69% (active)	-3%	-1%	102% (active)	inactive	inactive	inactive	inactive
C=C[C@H]1CN2CC[C@H]1C[C@H]2[C@H](O)c1cc(/C=C/c2ccc(F)cc2)nc2ccc(OC)cc12	99% (active)	25%	4%	99% (active)	inactive	inactive	inactive	inactive
O=C(NC1CCC(CN2CCC(c3c[nH]c4ccccc34)CC2)CC1)c1csc(-c2cccc(Cl)c2Cl)n1 (stereo unspecified)	41%	34%	-3%	99% (active)	inactive	inactive	inactive	inactive
CC[C@H]1CN2CC[C@H]1C[C@H]2[C@H](O)c1ccnc2ccc(O)cc12	2%	11%	-3%	99% (active)	inactive	inactive	inactive	inactive
CCOC(C(=O)OCCN(C(C)C)C(C)C)(c1ccccc1)c1ccccc1	4%	4%	-2%	97% (active)	inactive	inactive	inactive	inactive
